Mito fusion yeast: qHTS Assay for Small Molecule Inhibitors of Mitochondrial Division or Activators of Mitochondrial Fusion. S. cerevisiae fusion-defective mutant growth rescue, CellTiterGlo 48 h. Potency, µM (doses to about 46.1 µM), actives largely listed as activators. 320,000 compounds, 0.23% hits. AID 485298, 2010; also: nearly all actives have a fitted effect of over 45% in size
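Compounds are tested for their ability to restore growth of mitochondrial fusion-defective yeast strains at non-permissive 37C in YPEG medium over 48 hours. Viability is quantified by luciferase luminescence.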
aSyn yeast inh: qHTS of alpha-syn Inhibitors; Yeast expressing alpha-synuclein, growth rescue, BacTiter-Glo, 24 h; Potency, µM (series often up to 46.1 µM), actives largely listed as activators; 370,000 compounds, 0.14% hits; AID 652106, 2013; also: nearly all actives have a fitted effect of over 65% in size
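Rescue of yeast growth: cells expressing toxic alpha-synuclein, induced in galactose at OD600 0.02, incubated with compound 24 h at 30 C. ATP luminescence quantified growth; inhibitors of toxicity appear as activators.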
Abeta rescue: qHTS for compounds that reverse cellular toxicity of Amyloid beta (A-beta) peptide in yeast: Primary Screen | yeast expressing A-beta42, growth rescue, OD600, 48 h; response scale: 0% DMSO, 100% iron-clioquinol control | Potency, µM (titrated, usually from 46.1 µM), usual class: activators | 410,000 compounds, 0.063% hits | AID 1347071, 2019; also: nearly all actives have a fitted effect of over 55% in size
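Yeast A-beta toxicity model in growth medium with pinned compounds, 48 h at 30 C; growth read as absorbance at 600 nm. Normalized to FeCl3/clioquinol equimolar mix (positive) and DMSO (negative).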
AT treatment: qHTS Assay for Identifying a Potential Treatment of Ataxia-Telangiectasia. Potency, µM (highest dose often 57.5 µM), most hits filed as activators. F2112 A-T fibroblasts, KAP-1 phosphorylation AlphaLISA; neocarzinostatin DNA damage 30 min before lysis. AID 485349, 2010. 320,000 compounds, 0.19% hits; also: nearly all actives have a fitted effect of over 45% in size
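ATM-like activity read as KAP-1 phosphorylation via AlphaLISA donor/acceptor antibody pairs after lysis and 6 hr at 25C. Cells were ATM-null patient fibroblasts (F2112, hTERT), dosed 60 min, then exposed to the DSB inducer NCS for 30 min.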
TDP43 rescue: qHTS of TDP-43 Inhibitors; TDP-43 expressing yeast growth rescue, BacTiter-Glo, 24 h; Potency, µM (doses to about 46.1 µM), most hits filed as activators; 410,000 compounds, 1.8% hits; also: nearly all actives have a fitted effect of over 50% in size
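Galactose-induced TDP-43 yeast, OD600=0.02, compound pinned; 24 hr, 30 deg C; BacTiter-Glo luminescence for growth. Inhibitors of TDP-43 toxicity read as activators.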
FUS suppressor: qHTS for Suppressors of FUS Proteinopathy: Primary screen using FUS-linked yeast assay. S. cerevisiae FUS-expressing, growth rescue, OD600, 24 h. Potency, µM (highest dose often 76.6 µM), hits mostly activators. 390,000 compounds, 0.24% hits. AID 1347120, 2019; also: nearly all actives have a fitted effect of over 55% in size
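Steps: raffinose overnight preculture; dilution to OD 0.005 in 2% galactose minimal medium; compound addition (concentration series); 24hr at 30C, 99% humidity; absorbance read at 600 nm.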
Hits are given with their value; i = inactive; ? = inconclusive; nt = no result shown; [ ] = dose if it differs, or a comment. Most compounds without a hit are left out; they make up all but 2.4% or so of the library. Calls follow the shape of the dose curve; as a rule, active = well fitted curve in the direction sought with a large enough effect; inconclusive = small, poorly fitted or top-dose-only effect, or another doubt; inactive = no such curve, though single readings can be large; an effect the other way counts as inactive or inconclusive.

SMILES	Mito fusion yeast	aSyn yeast inh	Abeta rescue	AT treatment	TDP43 rescue	FUS suppressor
CCN(CC)S(=O)(=O)c1ccc(N2CCOCC2)c(NC(=O)c2ccc(F)cc2)c1	i	i	i	i	?	i
COc1ccc2c(c1)N=C(c1[nH]c3ccccc3c1CCN1C(=O)c3ccccc3C1=O)[C@]2(O)CCN1C(=O)c2ccccc2C1=O	nt	nt	nt	nt	nt	17.8µM
Cc1ccc(CNC(=O)c2sc3nc4n(c(=O)c3c2C)CCCC4)cc1	nt	nt	i	nt	12.6µM	i
C=CCSc1nc2ccccc2n1C(=O)/C=C/c1cc(OC)c(OC)c(OC)c1	i	i	i	nt	i	?
N#C/C(=C/c1ccc(N2CCCCC2)o1)c1cccc(F)c1	i	i	i	i	i	31.6µM
Clc1ccc(-c2noc(-c3cccnc3N3CCN(c4ccccc4)CC3)n2)cc1	nt	nt	i	nt	i	i
O=C(Nc1sc2c(c1-c1nc3ccccc3s1)CCNC2)C(F)(F)F	nt	nt	nt	nt	nt	i
COC(=O)[C@@]12CCCCN1[C@H](c1ccc(-c3ccc(F)cc3)cc1)[C@@H]1C(=O)N(C)C(=O)[C@@H]12	12.6µM	i	i	i	12.6µM	i
Cc1ccc(-c2nc(C3CCCN(S(=O)(=O)c4ccc(Cl)s4)C3)no2)cc1 (stereo not drawn)	nt	nt	nt	nt	nt	i
COc1ccc(Cl)cc1NC(=O)Cn1c(=O)n(Cc2cccs2)c(=O)c2cccnc21	nt	nt	i	nt	i	?
Clc1ccc(CSc2nnc(-c3ccncc3)o2)c(Cl)c1	i	nt	i	i	2.8µM	i
CCOc1ccc(S(=O)(=O)Nc2nc3ccccc3nc2N2CCN(C)CC2)cc1	i	i	i	i	i	i
O=S(=O)(Nc1ccc2c(c1)OCCO2)c1ccc2oc3ccccc3c2c1	?	25.1µM	i	i	?	i
Cc1cccc(SCC(=O)Nc2ccc3c(c2)OCCO3)c1	i	i	i	i	11.2µM	i
CCOC(=O)c1c(-c2ccccc2)oc2ccc(OCC(O)CNCCN(C)C)cc12 (stereo not drawn)	i	i	i	39.8µM	i	i
FC(F)(F)c1ccccc1NC(=S)OCCN1CCCC12CCC(c1ccccc1)CC2 (stereo not drawn)	nt	nt	nt	nt	nt	i
COc1ccc2c(c1)[nH]c1c(=O)n(CCN3CCCC3)cnc12	i	i	i	i	i	i
COc1ccc(-n2cc(-c3ccccc3)c3c(NC4CCCC4)ncnc32)cc1	nt	nt	i	nt	22µM	i
CC(=O)c1cc(-c2ccccc2)n(CC(=O)NCc2ccccc2)c1C	nt	nt	nt	nt	nt	i
COc1ccc(-c2nc(C)c(CCNC(=O)c3cccs3)s2)cc1	nt	i	i	nt	14.1µM	i
Cc1ccc(Cl)cc1N1CCN(CCCNC(=O)C2COc3ccccc3C2)CC1 (stereo not drawn)	nt	nt	i	nt	i[9.22 µM]	i
CCOC(=O)c1sc(-c2ccccc2)cc1N	i	i	i	i	7.1µM	i
C/C(=N\NC(=O)c1nnn(-c2nonc2N)c1C(C)C)c1cc(C)sc1C	31.6µM	i	i	i	i	i
Cc1nc(-c2ccccc2Cl)sc1C(=O)/C=C/N(C)C	i	i	i	i	31.6µM	i
COc1cc(OC)cc(C(=O)Nc2cccc(-c3cn4ccsc4n3)c2)c1	nt	nt	i	nt	22.4µM	?
SMILES	Mito fusion yeast	aSyn yeast inh	Abeta rescue	AT treatment	TDP43 rescue	FUS suppressor
Clc1ccc(-c2nc3cnccn3c2Nc2ccc3c(c2)OCO3)cc1	?	i	i	i	?	?
Cc1ccc(-c2nc3ccccn3c2Nc2ccccc2)o1	i	i	i	i	i	i
O=C(Cc1ccccc1Cl)NO	nt	i	nt	nt	nt	nt
CCn1c(COc2ccc(C)cc2)nc2ccccc21	i	i	i	i	11µM	i
Cc1c(Cl)cccc1NC(=O)CSc1nc(=O)n(Cc2ccccn2)c2c1CCC2	nt	nt	i	nt	i	i
O=C(NCc1noc2ccccc12)Nc1ccc(F)cc1F	nt	nt	i	nt	i[9.22 µM]	i
Cc1ccc(CNC(=O)c2oc3ccc(S(=O)(=O)N4CCC5(CC4)OCCO5)cc3c2C)cc1	i	i	i	i	i	25µM
Cc1ccc(Cl)cc1NC(=O)C(C)n1nnc2sc3c(c2c1=O)CCCC3 (stereo not drawn)	nt	nt	i	nt	i	i
C=C1CCC2C(C)(C)[C@@H](O)CC[C@@]2(C)[C@@H]1COc1ccc2ccc(=O)oc2c1 (stereo partly drawn)	i	18µM	i	i	i	i
Cc1ccc(Cl)cc1N(C)C(=O)c1cnc(N2CCOCC2)c2ccccc12	nt	nt	i	nt	?	i
O=C(NCCc1csc(-c2ccccc2)n1)c1ccco1	i	i	i	i	?	i
COc1ccc(Nc2oc(COc3ccc(Cl)cc3)nc2C#N)cc1	?	i	i	i	28µM	i
O=C(COC(=O)/C=C/c1ccccc1)NCc1ccco1	nt	i	i	nt	i	i
COc1cccc(C(O)c2nc(-c3cc4ccccc4o3)cs2)c1 (stereo not drawn)	nt	?	i	nt	20µM	i
O=S(=O)(c1ccc2oc(=S)[nH]c2c1)N1CCCCC1	i	i	i	i	i	i
COC(=O)c1cccc(NC(=S)Nc2cc(Cl)ccc2OC)c1	i	i	i	i	22.4µM	i
CCOC(=O)CN1C(=O)S/C(=C/c2ccc(C)o2)C1=O	i	i	i	i	12.6µM	i
O=C(Nc1nc(-c2ccco2)c(-c2ccco2)s1)c1c(F)cccc1Cl	12.6µM	i	i	i	i	?
C/C(=C\C(=S)Nc1ccccc1)Nc1ccccc1	i	i	i	i	12.6µM	i
Cc1onc(-c2ccccc2)c1C(=O)OCCOc1ccc([N+](=O)[O-])cc1[N+](=O)[O-]	i	i	i	i	12.6µM	i
O=C(COC(=O)/C=C/c1cccc(Cl)c1)NC1CCCC1	i	i[1.84 µM]	i	i	13µM	i
COc1cccc(NC(=O)CN(C)C(=O)c2cccnc2Nc2cccc(C(F)(F)F)c2)c1	i	i	i	i	?	?
COC(=O)c1ccc(NC(=O)Cc2ccc(F)cc2)cc1	i	i	i	i	nt	i
Cc1ccc(-n2c(C)nc3c(cnn3-c3ccc(C)c(C)c3)c2=O)cc1C	i	i	i	i	?	i
CCOC(=O)[C@H]1[C@H]2COc3ccc(Cl)cc3[C@@H]2N2C(=O)c3cc(Cl)ccc3NC(=O)[C@@]12C	?	i	3.5µM	i	i	i
SMILES	Mito fusion yeast	aSyn yeast inh	Abeta rescue	AT treatment	TDP43 rescue	FUS suppressor
O=C(Nc1nnc(C2=COCCO2)o1)c1cccc([N+](=O)[O-])c1	i	i	i	i	i	i
CCN(CC)S(=O)(=O)c1ccc(N2CCOCC2)c(NC(=O)c2ccc(C#N)cc2)c1	i	i	i	i	i	28µM
c1ccc(-c2cc(CSc3nc4ccccc4[nH]3)on2)cc1	i	i	i	i	20µM	i
CC1=NN(c2ccc(C)c(C)c2)C(=O)/C1=C\C=C\c1ccc([N+](=O)[O-])o1	i	i	i	32µM	i	i
COc1ccc(C(=O)NCC(=O)OCC(=O)c2ccccc2Br)cc1OC	nt	i	i	nt	i	i
COCCN(Cc1cccs1)S(=O)(=O)c1cc(-c2cc(C)no2)ccc1C	nt	nt	i	nt	35µM	i

Compound activity: PubChem BioAssay, National Center for Advancing Translational Sciences (NCATS)
